# Assay outcomes (PubChem BioAssay)
# rCAG binder = r(CAG) repeat RNA binding; TO-PRO-1 dye displacement fluorescence; inhibition, % at 3 µM; hit rate 1.3% among 370,000;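 active = inhibition above the plate cutoff, the mean of all test compounds on that plate plus 3 SD, cut at about 35% in these data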;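 note: higher means more dye released from RNA so lower well fluorescence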
# A3G deaminase = APOBEC3G (human) deaminase inhibition | Q9HC16 | recombinant A3G, ssDNA deamination FAM/TAMRA fluorescence | inhibition, % at 20 µM | hit rate 0.28% among 330,000 | AID 493012;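 active = inhibition of at least 40% at 20 µM, with no more than 30% in the related APOBEC3A deaminase screen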
# PHOSPHO1 block = PHOSPHO1 (human) inhibition; recombinant PHOSPHO1, absorbance phosphatase assay; inhibition, % at 13.3 µM; hit rate 1.1% among 290,000; AID 1565; in the data active = inhibition above about 60%
# aDG glyco act = alpha-DG glycosylation activation | Pro5-aDG cells, alpha-DG glycosylation AlphaScreen (IIH6); 0% Pro5, 100% B10-LARGE cell signal | activation, % at 10 µM | hit rate 0.22% among 360,000 | AID 624168;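 active = activation of at least 8% versus controls, or a plate z-score of at least 8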;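 note: Pro5 are CHO cells carrying HIG-tagged alpha-DG that lacks glycosylation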
# APOBEC3A inh = inhibitors of human APOBEC3A DNA deaminase | P31941 | recombinant A3A, FAM/TAMRA ssDNA deamination fluorescence | inhibition, % at 20 µM | hit rate 0.41% among 330,000;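 active = at least 40% inhibition at 20 µM here, with at most 30% in a related deaminase screen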
# Target sequence (P31941 whole entry, looked up): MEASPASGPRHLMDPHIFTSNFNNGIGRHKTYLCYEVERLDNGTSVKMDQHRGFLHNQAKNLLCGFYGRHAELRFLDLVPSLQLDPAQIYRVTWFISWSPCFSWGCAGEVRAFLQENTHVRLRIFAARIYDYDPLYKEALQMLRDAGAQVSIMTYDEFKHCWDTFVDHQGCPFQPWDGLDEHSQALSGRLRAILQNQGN
# ALR inh = human ALR oxidase inhibition via reduced H2O2 | P55789 | purified ALR, DTT oxidation, H2O2 HRP-luminol luminescence | inhibition, % (no concentration beside the values) | hit rate 3.8% among 290,000;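 active = mean replicate inhibition above about 79%, with every replicate also reaching it, limit read from the data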
# Target sequence (P55789 whole entry, looked up): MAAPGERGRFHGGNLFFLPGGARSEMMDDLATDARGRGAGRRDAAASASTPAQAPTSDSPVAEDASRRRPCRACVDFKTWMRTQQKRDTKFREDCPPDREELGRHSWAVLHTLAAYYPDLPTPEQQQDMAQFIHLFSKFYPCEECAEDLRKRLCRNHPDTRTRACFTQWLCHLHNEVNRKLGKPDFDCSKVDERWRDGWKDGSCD
# A3G conf = APOBEC3G (human) deaminase inhibition, confirmed. shares compounds with A3G deaminase. hit rate 72% among 890. inhibition, % at 20 µM. recombinant A3G ssDNA deaminase, UDG/FAM-TAMRA fluorescence;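 active = inhibition reaching a set limit in any replicate at 20 µM, the limit being 80% of the first screen's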
# UDG A3G counter = E. coli UDG inhibition in APOBEC3G counter-screen | UDG counterscreen, FAM/TAMRA oligo fluorescence | 710 tested, under 10 active | inhibition, % at 20 µM | shares compounds with A3G deaminase;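 active = compounds giving 40% or more inhibition at 20 µM in any one of the three replicates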;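 note: inhibitors lower the FAM signal released by uracil excision and alkaline cleavage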
# Target sequence (P12295 whole entry, looked up): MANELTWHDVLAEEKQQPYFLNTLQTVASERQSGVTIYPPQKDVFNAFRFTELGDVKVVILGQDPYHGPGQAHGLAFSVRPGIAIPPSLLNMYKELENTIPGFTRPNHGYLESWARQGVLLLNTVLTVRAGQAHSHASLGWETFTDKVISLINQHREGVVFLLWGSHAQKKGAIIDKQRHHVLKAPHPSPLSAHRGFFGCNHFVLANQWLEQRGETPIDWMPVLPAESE
# A number is an active result; 0 = inactive; ? = inconclusive; - = not tested or not shown. The list is not random: actives were taken first. Their share in the collection is about 5.4%.
SMILES,rCAG binder,A3G deaminase,PHOSPHO1 block,aDG glyco act,APOBEC3A inh,ALR inh,A3G conf,UDG A3G counter
CCc1ccc(N2CSC3=C(C#N)C(c4cccs4)CC(=O)N3C2)cc1 (configuration not stated),-,49,73,0,0,0,50,0
COc1ccccc1-n1c(-c2ccccc2)n[nH]c1=S,0,67.7,0,0,0,0,57.8,0
C(=N/N1CCN(c2ccccc2)CC1)/c1ccncc1,0,43,0,0,0,97,0,0
CCCCC(=O)Nc1sc(C(=O)N(CC)CC)c(C)c1C(=O)OC,0,68.0,0,0,0,-,67.6,0
COc1ccc(S(=O)(=O)N2CCCCCC2)c2ccccc12,0,-,-,-,-,-,-,-
O=C(CCn1c(=O)oc2ccccc21)N1CCCCCC1,0,0,0,0,0,0,-,-
COc1ccc(/C=N/NC(=O)/C(=C/c2ccccc2)CCO)cc1,0,0,0,0,0,0,-,-
O=C(C(=O)N1CCC(CNS(=O)(=O)c2ccccc2)CC1)c1cc2ccccc2o1,0,-,-,-,-,-,-,-
C[C@H](N)c1nnc(SCc2c(Cl)cccc2Cl)o1,0,0,0,0,0,0,-,-
COc1ccc(C2NC(=S)N3C(c4ccc(OC)cc4)NC(=S)N23)cc1 (configuration not stated),0,44.9,97.5,0,0,-,34.2,0
O=C(Nc1nc2ncccn2c1-c1ccccc1)C1CC1,0,-,-,-,-,-,-,-
CCN(CC)CCNC(=O)c1ccc(NCN2C(=O)NC(c3ccccc3)(c3ccccc3)C2=O)cc1,0,-,-,-,-,-,-,-
COC(=O)[C@H](CC(C)C)N(CCCc1cn(CC2CCCCC2)nn1)S(=O)(=O)c1ccccc1Br,0,-,-,-,-,-,-,-
CSc1nnc(-c2sc(-c3ccccc3)nc2C)n1C,0,0,0,0,0,0,-,-
CCc1nc2ccc(C(=O)NCCOc3ccc(OC)cc3)cn2c1N(C)Cc1cccs1,0,-,-,0,-,-,-,-
O=[N+]([O-])c1ccc2c(c1)[nH]c(=S)n2-c1ccccc1,0,41.0,0,0,0,0,54.2,0
Cc1cc(-c2csc(N)n2)c(C)n1CCC(C)C,0,40.3,102.0,0,0,0,0,-
CCc1c(C)[nH]c2ccc(OC)cc2c1=S,0,44.0,0,0,0,-,0,0
Cc1ccc(-n2c(N)c(C(N)=O)sc2=S)cc1,0,58.2,92.8,0,0,0,57.9,0
COC(=O)c1cc2c(c3c4ccccc4n(S(=O)(=O)c4ccc(OC)cc4)c13)C(=O)N(Cc1ccc(C(F)(F)F)cc1)C2,0,-,-,-,-,-,-,-
CCOC(=O)c1c(N)sn(-c2ccccc2C)c1=S,0,57,96,0,0,97,54,0
CCSC1=NC2(CCCCC2)Nc2sc3c(c21)CCCC3,0,59.5,95.3,0,0,0,39.5,-
Cn1c(-c2ccc(C(C)(C)C)cc2)n[nH]c1=S,0,40.5,69.2,0,0,0,73.3,0
Cc1cc(C)c(C#N)c(=N)o1,0,58,0,0,0,0,90,0
CCCCn1c(SCC(=O)c2ccc(O)cc2O)nc2cc(S(N)(=O)=O)ccc21,0,0,0,0,0,0,-,-
SMILES,rCAG binder,A3G deaminase,PHOSPHO1 block,aDG glyco act,APOBEC3A inh,ALR inh,A3G conf,UDG A3G counter
CCOc1ccc(-n2c(COc3ccccc3)nnc2SCC(=O)Nc2ccc(OCc3ccccc3)cc2)cc1,0,-,-,-,-,-,-,-
CCOC(=O)c1c(NC(=O)CSc2nnnn2-c2ccc(OC)cc2)sc(C)c1C,0,45.3,87.4,0,0,0,77.4,0
CCn1c(CSCc2ccccc2)n[nH]c1=S,0,40.5,0,0,0,0,84.9,0
Cc1cc(N/C(=C\C(=O)c2ccccc2)c2ccccc2)ccc1Br,0,-,-,-,-,-,-,-
CCOCCCn1c(-c2ccc(Cl)cc2)n[nH]c1=S,0,53.0,99.2,0,0,0,61.7,0
COc1ccc(CC(=O)Nc2nc3ccccc3[nH]2)cc1,0,0,0,0,0,0,-,-
O=c1c2ccccc2cnn1Cc1n[nH]c(=S)n1-c1ccc(Cl)cc1,0,42,0,0,0,?,77,0
Cc1ccc(/C=C2/C(=N)N3N=C(CC(=O)N4CCCC4)SC3=NC2=O)o1,0,0,0,0,0,0,-,-
S=c1[nH]nc(-c2cccs2)n1C1CCCCC1,0,45,0,0,0,0,83,0
CC1(C)OC(=O)C(=Cc2ccc(-c3ccc(S(N)(=O)=O)cc3)o2)C(=O)O1,0,40,0,0,0,?,47,-
CC(=O)Oc1ccc(N2C(=O)C3C(C2=O)C2(C)C=CC3(C)O2)cc1 (configuration not stated),-,46.7,0,-,0,0,48.7,-
Cc1ccc(C(=O)N2CCC[C@@H]2C(=O)N2CCC[C@@H]2C(=O)NCc2ccccc2)cc1C,0,-,-,-,-,-,-,-
COc1ccccc1-c1cnc(C(O)c2cc(Cl)cc(Cl)c2)[nH]1 (configuration not stated),0,-,-,0,-,-,-,-
Nc1c(Cl)ncnc1Nc1ccc(C(=O)O)cc1,0,-,-,0,-,-,-,-
COCCCn1c(-c2ccc(Cl)cc2)n[nH]c1=S,0,49.2,97.6,0,0,94.8,58.0,0
CCCCN1CCS(=O)(=O)N(Cc2ccc(Cl)cc2)C(C(=O)OC)C1 (configuration not stated),0,-,-,-,-,-,-,-
Cc1cccc(Cn2cc(CN3CC(N(C)CCCOC(=O)c4cc5ccccc5o4)CS3(=O)=O)nn2)c1 (configuration not stated),0,-,-,-,-,-,-,-
COC(=O)c1c(-c2ccccc2)csc1NC(=O)C1CC=CCC1C(=O)O (configuration not stated),0,0,0,0,0,0,-,-
CCN(CC)c1ccc(NC(=O)COc2ccccc2C)cc1S(=O)(=O)Nc1ccccc1OC,0,50,0,0,0,0,61,0
CN(C)[C@H]1CCN(c2cccc3c2S(=O)(=O)N(C2CC2)CCCO3)C1,0,-,-,-,-,-,-,-
Cc1cc(=O)n2nc(-c3ccccc3)sc2c1C#N,0,55.3,0,0,0,0,68.9,0
